# Source: PubChem (National Center for Advancing Translational Sciences (NCATS))
# Only some compounds are listed: those with a hit (about 12% of all), similar ones and a draw of the others.
# PI5P4Ka inh: PI5P4K alpha (human) kinase inhibition; P48426; AID 652105; 330,000 compounds, 1.2% hits; PI5P4Kalpha enzyme, ADP-Glo luminescence, 60 min; active compounds read low; max response, %; active = max response of -50% or lower; inconclusive = between -30% and -50%; inactive = -30% or higher; note: value at the top dose of about 77 µM; % is set by controls: 0 for no effect and ±100 for the full control effect
#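 ADP-Glo luminescence end-point read after a 60 min room-temperature kinase reaction of PI5P4Kalpha plus substrate, initiated with ATP at 5 microM final. Buffer: 0.038 M HEPES pH 7.4, EGTA, 0.1% CHAPS, 5% DMSO.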
# G9a block: blocks human histone lysine methyltransferase G9a. Q96KQ7. Potency, µM (series often up to 102 µM), for the others: top-dose activity, negative = inhibition, most hits filed as inhibitors. G9a H3K9 monomethylation, AlphaScreen, 2 h. 350,000 compounds, 8.8% hits. AID 504332; note: potency is the fitted concentration of half-maximal effect; % is set by controls: 0 for no effect and ±100 for the full control effect; nearly all actives have a fitted effect of over 75% in size
#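 Readings reflect AlphaScreen signal from monomethyl-H3K9 antibody detection. HMT at 20 nM; substrate b-H3K9 500 nM; cofactor SAM 20 uM; 2 h RT reaction; compounds tested as titrations in qHTS with 15 min preincubation.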
# JMJD2A Tudor inh: blocks the human JMJD2A Tudor domain; 390,000 compounds, 4.4% hits; AlphaScreen JMJD2A-Tudor / H3K4me3 peptide binding; Potency, µM (highest dose often 114 µM), without a hit: at the top dose activity change, negative = inhibition, most hits filed as inhibitors; O75164; note: potency is the fitted concentration of half-maximal effect; % is set by controls: 0 for no effect and ±100 for the full control effect; nearly all actives have a fitted effect of over 50% in size
# PLK1 PBD block: inhibitors of human PLK1 polo-box domain binding; P53350; Plk1 PBD binding of FITC phosphopeptide, fluorescence polarization; Potency, µM, for inactives: max response, negative = inhibition, most hits filed as inhibitors; 360,000 compounds, 2.8% hits; note: potency is the fitted concentration of half-maximal effect; series mostly up to about 57 µM; % is set by controls: 0 for no effect and ±100 for the full control effect; nearly all actives have a fitted effect of over 65% in size
# Target sequence (P53350 whole entry, looked up, the tested form may be a part): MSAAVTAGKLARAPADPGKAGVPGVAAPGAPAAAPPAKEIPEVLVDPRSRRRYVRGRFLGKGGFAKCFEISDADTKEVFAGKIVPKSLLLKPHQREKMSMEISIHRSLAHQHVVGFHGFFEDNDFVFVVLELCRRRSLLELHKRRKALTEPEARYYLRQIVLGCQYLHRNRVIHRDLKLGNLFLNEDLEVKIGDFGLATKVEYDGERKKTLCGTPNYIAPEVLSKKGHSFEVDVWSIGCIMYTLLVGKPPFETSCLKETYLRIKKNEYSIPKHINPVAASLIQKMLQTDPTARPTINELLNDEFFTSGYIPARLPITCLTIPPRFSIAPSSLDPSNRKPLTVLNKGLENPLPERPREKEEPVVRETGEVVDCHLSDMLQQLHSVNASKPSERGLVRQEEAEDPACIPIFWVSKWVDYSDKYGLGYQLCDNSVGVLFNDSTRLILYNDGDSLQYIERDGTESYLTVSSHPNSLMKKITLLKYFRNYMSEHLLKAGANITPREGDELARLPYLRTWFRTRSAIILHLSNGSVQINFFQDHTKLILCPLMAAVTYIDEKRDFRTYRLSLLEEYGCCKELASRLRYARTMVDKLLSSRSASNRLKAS
# BAZ2B inh: inhibitors of human BAZ2B bromodomain | Q9UIF8 | Potency, µM (doses to about 114 µM), for the others: at the top dose activity change, negative = inhibition, most hits filed as inhibitors | AlphaScreen BAZ2B-H3K14Ac peptide displacement | 360,000 compounds, 4.4% hits; note: potency is the fitted concentration of half-maximal effect; % is set by controls: 0 for no effect and ±100 for the full control effect; nearly all actives have a fitted effect of over 60% in size
#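 AlphaScreen displacement of biotin-H3(5-23)K14Ac peptide (50 nM final) from BAZ2B (50 nM final) in PBS pH 7.4, 0.01% Tween-20; complex preformed 30 min RT, then compounds (top 110 uM) 30 min RT, beads 20 min dark.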
# HP1b chromo inh: HP1-beta chromodomain-methylated histone interaction inhibition | 390,000 compounds, 0.56% hits | Potency, µM (titrated, usually from 114 µM), inactives show at the highest dose activity change, negative = inhibition, actives largely listed as inhibitors | P83916 | AID 540317 | AlphaScreen HP1-beta / biotin-H3K9me3 peptide binding; note: potency is the fitted concentration of half-maximal effect; nearly all actives have a fitted effect of over 70% in size
#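 AlphaScreen: HP1-beta (50 nM) preformed 30 min with biotin-H3(1-18)K9me3 peptide (50 nM) in PBS pH 7.4, 0.01% Tween-20. Compound added for 30 min at RT, then streptavidin donor/nickel chelate acceptor beads (10 ug/mL) for 30 min.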
# * = called active by the depositor; ? = inconclusive; . = not tested or not shown; ! = not confirmed by another sample; [ ] = remark or other dose. Unless noted, calls come from the whole dose curve; as a rule, active = well fitted curve in the direction sought with a large enough effect; inconclusive = small, poorly fitted or top-dose-only effect, or another doubt; inactive = no such curve, though single readings can be large; an effect the other way counts as inactive or inconclusive.
SMILES,PI5P4Ka inh,G9a block,JMJD2A Tudor inh,PLK1 PBD block,BAZ2B inh,HP1b chromo inh
COc1ccc(-n2c(SCC(=O)NCCC(C)C)nc3ccsc3c2=O)cc1,.,25.1µM*,-6.7%,-21.3%,-5.5%,23.8%
COc1cc(NC(=O)C2CCCN(S(=O)(=O)c3cn(C)cn3)C2)cc(OC)c1 (stereo not drawn),.,17.2%[59 µM],-10.6%,.,-5.4%,13.6%
COc1ccc(Nc2nc(-c3cccs3)cs2)cc1,.,?,?,-20.6%,?,?
Cc1ccc(C2/C(=C(/O)c3ccccc3)C(=O)C(=O)N2CCN2CCOCC2)o1 (stereo not drawn),0.9,?,-28.8%,-7.8%,-30.1%,34.6%
CSc1nc(NS(=O)(=O)c2cc(Br)ccc2Br)cc(=O)[nH]1,-0.6,56.2µM*,-20.7%,-14.4%,-4.8%,-16.0%
COc1ccc(N2C(=O)CSC2c2ccc(F)cc2)cc1 (stereo not drawn),3.4,4.9%,-9.2%,-9.1%,12.3%,27.7%
O=C(/C=C/c1cccc(Cl)c1Cl)OCC(=O)N1CCOCC1,10.2,-0.8%,-1.4%,-6.7%,5.5%,5.1%
CC(CSc1n[nH]c(=S)s1)c1ccccc1 (stereo not drawn),-54.0*,.,17.8µM*,?,.,50.1µM*
CC1(C)OC2C(CO)OC(n3cnc4c(=S)nc[nH]c43)C2O1 (stereo not drawn),-19.2,8.91µM*,?,-10.6%,50.1µM*,?
COCCNC(=O)C1(C)CCN(Cc2noc(-c3c(C)noc3C)n2)C1 (stereo not drawn),-2.7,.,.,4.2%,.,.
O=C(Nc1ccc(Cl)cc1)[C@@H]1[C@@H]2C(=O)N(c3cccc(F)c3)C(=O)[C@@H]2[C@H]2C=CC=NN21,?,8.91µM*,?,-15.4%,-28.3%,-10.8%
COc1cccc(/C=C/C(=O)OCC(=O)c2ccccc2)c1OC,11.8,.,24.1%,-6.3%,.,100.6%
CC1CCCN(CC(O)COc2ccc(-c3ccccc3)cc2)C1 (stereo not drawn),-14.0,-0.9%,?,-11.8%,-22.1%,17.4%
COCCc1ncc(CN2CCC(C(=O)Nc3cccc(-c4cscn4)c3)CC2)cn1,-6.4,-2.0%,?,18.9µM*,-8.3%[57.1 µM],21.3%
CCOC(=O)c1c(NC(=O)c2ccc(C)cc2)sc2c1CC(C)(C)NC2(C)C,.,-4.1%,.,.,-1.6%,.
Cc1ccc(-c2nc3c4ccccc4ccn3c2CC2CCCCC2)cc1,2.9,.,.,-7.8%,.,.
COc1cccc(C2Nc3ccccc3-c3nnc(SCc4ccccc4)nc3O2)c1OC (stereo not drawn),.,9.5%[59 µM],?,.,-26.3%,1.6%
Fc1ccc(NC(=S)NCc2ccc3c(c2)OCO3)cc1,7.4,-0.2%,-25.5%,-2.0%,-19.8%,13.2%
N#Cc1cccc(S(=O)(=O)N2CCN(c3nc(-c4cccs4)nc4ccccc34)CC2)c1,.,.,-10.2%,.,.,29.8%
CC(=O)N1c2ccccc2C(=O)C1N1CCCCC1 (stereo not drawn),6.6,50.1µM*,-7.5%,-9.6%,4.0%,45.3%
COC(=O)[C@@]12C[C@@H](CC(=O)NCc3cccc4ccccc34)C(=O)N(CCc3ccc(OC)c(OC)c3)C1=CCC(C)(C)C2,22.7,.,.,-3.8%,.,.
COc1ccc2c(c1)[N+](C)(C)C(C)(C)C=C2C,-14.0,?,17.8µM*,-25.4%,-22.1%,?
CC(C)CN(CCCNC(=O)Cn1ncc2c3ccccc3n(C)c2c1=O)CC(C)C,.,-3.5%[59 µM],-13.4%,.,2.3%,17.2%
CCC(C)C(=O)N1c2ccccc2C(=C2SC(C(=O)OC)=C(C(=O)OC)S2)C(=S)C1(C)C (stereo not drawn),0.4,?,8.91µM*,-13.3%,8.91µM*,?
N#C/C(=C\c1ccccc1)C(=O)Nc1ccccn1,1.5,2.0%,-15.2%,-10.4%,1.9%,63.2%
COc1ccc(NC(=O)/C(C#N)=C/c2ccc(Br)o2)cc1,.,-43.2%[12.7 µM],?,-15.6%,50.1µM*,-0.2%
CCN(CC)c1nc2ccccc2[nH]c1=O,0.3,31.6µM*,-3.5%,-6.0%,2.1%,38.5%
COCCn1nnnc1C(c1ccccc1)N1CCN(C)CC1 (stereo not drawn),2.0,?,?,4.3%,-33.5%,16.0%
NC(=O)c1ccc(NC(=O)COc2coc(CN3CCc4ccccc4C3)cc2=O)cc1,-20.0,50.1µM*,-15.9%,-8.8%,?,24.1%
